# Source: the supplement of paper PMC11006884
# About 6,500 targets were measured; listed, in parts, are those with a hit and a random draw of the rest. About 2% of all pairs of compound and target were hits.
# Compound: COC(=O)C#Cc1ccccc1 [methyl 3-phenylpropiolate]
# Assay: log2 ratio of iodoacetamide-alkyne labeling of the cysteine site, DMSO over compound (competition); higher = stronger covalent engagement of the cysteine by the compound, active = 1 or more
# Details: 500 µM; treatment time 1 h; system: HEK293T cell lysate
# In short: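 HEK293T lysate at 2 mg/mL was treated with vehicle or electrophile (500 µM) for 1 h at ambient temperature, then labelled with iodoacetamide alkyne (1 h), clicked to sCIP-TMT reagents, pooled, digested with trypsin overnight at 37 °C, enriched on streptavidin and eluted with acid. Peptides were analysed by Orbitrap Eclipse LC-MS/MS with FAIMS and quantified in FragPipe, using duplicate channels and three replicates, with cysteines quantified in only one replicate excluded. The log2 competition ratio for each cysteine is the mean control-channel reporter intensity divided by the mean compound-channel reporter intensity.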
# Chain of UniProt P22102 (P22102 whole entry, looked up): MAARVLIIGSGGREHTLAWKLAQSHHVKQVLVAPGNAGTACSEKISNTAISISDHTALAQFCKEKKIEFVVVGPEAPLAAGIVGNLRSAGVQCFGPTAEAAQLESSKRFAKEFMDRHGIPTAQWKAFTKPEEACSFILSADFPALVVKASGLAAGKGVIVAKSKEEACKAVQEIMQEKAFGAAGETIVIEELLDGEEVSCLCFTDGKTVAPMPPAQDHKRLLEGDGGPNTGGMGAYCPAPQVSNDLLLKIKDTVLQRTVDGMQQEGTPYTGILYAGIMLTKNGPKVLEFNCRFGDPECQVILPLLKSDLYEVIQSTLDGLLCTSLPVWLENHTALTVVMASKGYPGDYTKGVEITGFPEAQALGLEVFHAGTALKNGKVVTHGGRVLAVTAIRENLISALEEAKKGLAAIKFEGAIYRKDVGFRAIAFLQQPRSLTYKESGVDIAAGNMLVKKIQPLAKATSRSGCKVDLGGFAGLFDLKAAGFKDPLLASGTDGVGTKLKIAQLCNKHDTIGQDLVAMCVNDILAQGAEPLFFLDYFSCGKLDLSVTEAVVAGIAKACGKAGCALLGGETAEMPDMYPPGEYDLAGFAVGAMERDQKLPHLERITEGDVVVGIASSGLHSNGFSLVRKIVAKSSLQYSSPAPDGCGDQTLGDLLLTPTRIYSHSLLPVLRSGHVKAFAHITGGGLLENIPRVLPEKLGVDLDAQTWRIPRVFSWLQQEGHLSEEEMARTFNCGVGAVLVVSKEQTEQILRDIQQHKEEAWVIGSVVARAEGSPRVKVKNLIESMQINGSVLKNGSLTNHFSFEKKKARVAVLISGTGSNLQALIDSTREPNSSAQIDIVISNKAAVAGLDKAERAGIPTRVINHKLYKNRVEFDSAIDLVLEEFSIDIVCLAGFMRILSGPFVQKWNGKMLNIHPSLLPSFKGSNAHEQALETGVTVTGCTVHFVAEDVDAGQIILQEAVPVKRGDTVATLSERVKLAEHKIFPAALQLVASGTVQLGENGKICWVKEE
# Chain of UniProt P13861 (P13861 whole entry, looked up): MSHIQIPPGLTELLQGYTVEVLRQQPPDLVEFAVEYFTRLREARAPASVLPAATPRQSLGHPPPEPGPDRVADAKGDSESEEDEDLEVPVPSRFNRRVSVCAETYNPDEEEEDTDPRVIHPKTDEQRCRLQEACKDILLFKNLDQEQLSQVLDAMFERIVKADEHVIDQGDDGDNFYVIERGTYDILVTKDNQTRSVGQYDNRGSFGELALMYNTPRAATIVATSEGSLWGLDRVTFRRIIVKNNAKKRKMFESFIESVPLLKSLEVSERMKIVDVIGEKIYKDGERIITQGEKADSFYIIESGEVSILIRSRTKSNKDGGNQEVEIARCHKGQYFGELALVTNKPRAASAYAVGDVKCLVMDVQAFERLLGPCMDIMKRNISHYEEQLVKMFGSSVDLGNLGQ
# Chain of UniProt P35579 (P35579 whole entry, looked up): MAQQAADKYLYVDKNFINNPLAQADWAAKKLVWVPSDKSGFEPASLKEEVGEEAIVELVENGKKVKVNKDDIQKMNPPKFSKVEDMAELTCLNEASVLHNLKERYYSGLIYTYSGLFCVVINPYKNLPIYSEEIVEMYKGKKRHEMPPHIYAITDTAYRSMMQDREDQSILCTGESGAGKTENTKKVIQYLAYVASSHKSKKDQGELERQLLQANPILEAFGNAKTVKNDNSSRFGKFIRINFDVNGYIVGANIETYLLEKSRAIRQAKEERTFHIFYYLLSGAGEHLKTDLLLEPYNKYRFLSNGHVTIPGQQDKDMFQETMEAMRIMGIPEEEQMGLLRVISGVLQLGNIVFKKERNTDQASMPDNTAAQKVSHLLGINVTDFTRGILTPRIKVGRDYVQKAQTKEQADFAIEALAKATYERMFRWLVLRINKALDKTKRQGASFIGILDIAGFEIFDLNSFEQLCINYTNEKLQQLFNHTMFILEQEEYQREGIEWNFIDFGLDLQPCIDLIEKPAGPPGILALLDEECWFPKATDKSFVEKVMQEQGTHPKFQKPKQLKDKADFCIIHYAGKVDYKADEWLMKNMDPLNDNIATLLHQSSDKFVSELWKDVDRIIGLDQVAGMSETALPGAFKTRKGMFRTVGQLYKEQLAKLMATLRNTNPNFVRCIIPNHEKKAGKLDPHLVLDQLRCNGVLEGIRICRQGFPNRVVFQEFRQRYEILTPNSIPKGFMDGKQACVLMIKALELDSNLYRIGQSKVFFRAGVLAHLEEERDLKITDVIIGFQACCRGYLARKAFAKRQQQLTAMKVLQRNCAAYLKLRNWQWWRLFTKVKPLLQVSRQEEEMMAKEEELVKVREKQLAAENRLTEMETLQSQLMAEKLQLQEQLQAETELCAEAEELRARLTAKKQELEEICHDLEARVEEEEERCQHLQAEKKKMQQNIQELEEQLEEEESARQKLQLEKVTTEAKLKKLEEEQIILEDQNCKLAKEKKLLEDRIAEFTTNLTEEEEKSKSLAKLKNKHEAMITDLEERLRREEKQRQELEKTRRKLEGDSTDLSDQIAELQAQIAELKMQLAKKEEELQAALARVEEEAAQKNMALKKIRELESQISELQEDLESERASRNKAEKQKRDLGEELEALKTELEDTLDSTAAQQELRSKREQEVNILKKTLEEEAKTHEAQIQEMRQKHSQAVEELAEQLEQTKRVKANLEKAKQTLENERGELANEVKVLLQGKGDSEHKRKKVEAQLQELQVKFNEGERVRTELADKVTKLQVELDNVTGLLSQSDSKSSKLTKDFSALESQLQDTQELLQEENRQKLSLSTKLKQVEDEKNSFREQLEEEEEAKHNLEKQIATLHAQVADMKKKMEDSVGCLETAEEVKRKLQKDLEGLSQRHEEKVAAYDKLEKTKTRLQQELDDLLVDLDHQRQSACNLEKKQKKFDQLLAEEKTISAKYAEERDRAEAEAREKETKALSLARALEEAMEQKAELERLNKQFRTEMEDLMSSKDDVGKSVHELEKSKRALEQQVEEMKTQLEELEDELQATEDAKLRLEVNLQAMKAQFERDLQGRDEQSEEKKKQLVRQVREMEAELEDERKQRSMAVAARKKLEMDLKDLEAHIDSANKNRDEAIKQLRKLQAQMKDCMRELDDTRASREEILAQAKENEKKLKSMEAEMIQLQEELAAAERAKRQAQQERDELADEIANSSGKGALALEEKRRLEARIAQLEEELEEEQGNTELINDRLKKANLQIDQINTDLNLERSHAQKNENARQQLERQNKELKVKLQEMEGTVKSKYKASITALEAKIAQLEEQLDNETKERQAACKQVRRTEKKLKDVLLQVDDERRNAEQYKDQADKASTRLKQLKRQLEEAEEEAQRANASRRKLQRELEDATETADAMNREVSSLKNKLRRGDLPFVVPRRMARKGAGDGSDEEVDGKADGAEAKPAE
# Chain of UniProt P09543 (P09543 whole entry, looked up): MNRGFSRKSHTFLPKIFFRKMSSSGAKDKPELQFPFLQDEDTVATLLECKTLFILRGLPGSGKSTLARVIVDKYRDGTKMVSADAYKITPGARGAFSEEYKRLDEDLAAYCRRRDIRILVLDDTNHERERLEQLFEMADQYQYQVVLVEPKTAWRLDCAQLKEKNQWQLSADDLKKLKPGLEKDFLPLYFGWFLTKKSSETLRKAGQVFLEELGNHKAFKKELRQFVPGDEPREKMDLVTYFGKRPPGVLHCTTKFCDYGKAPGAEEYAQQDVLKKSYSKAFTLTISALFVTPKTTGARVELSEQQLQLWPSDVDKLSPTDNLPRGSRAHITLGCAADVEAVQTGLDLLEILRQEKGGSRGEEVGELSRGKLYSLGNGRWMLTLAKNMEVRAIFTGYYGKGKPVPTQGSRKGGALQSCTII
# Chain of UniProt P20700 (P20700 whole entry, looked up): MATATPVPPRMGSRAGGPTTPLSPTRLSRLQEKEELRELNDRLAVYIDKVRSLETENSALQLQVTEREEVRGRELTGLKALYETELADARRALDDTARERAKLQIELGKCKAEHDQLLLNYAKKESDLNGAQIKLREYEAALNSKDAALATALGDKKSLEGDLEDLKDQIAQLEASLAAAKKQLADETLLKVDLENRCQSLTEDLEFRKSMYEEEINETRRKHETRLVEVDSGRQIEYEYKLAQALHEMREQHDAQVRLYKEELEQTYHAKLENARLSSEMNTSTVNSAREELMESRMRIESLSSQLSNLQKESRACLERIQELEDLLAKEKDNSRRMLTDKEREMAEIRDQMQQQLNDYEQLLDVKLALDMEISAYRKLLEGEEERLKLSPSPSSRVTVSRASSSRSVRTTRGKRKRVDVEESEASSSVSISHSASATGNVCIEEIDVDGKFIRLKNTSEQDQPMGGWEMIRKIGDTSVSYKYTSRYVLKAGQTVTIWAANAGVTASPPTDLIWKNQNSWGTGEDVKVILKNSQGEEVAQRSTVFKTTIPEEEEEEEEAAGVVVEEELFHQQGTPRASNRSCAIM
# Chain of UniProt P31948 (P31948 whole entry, looked up): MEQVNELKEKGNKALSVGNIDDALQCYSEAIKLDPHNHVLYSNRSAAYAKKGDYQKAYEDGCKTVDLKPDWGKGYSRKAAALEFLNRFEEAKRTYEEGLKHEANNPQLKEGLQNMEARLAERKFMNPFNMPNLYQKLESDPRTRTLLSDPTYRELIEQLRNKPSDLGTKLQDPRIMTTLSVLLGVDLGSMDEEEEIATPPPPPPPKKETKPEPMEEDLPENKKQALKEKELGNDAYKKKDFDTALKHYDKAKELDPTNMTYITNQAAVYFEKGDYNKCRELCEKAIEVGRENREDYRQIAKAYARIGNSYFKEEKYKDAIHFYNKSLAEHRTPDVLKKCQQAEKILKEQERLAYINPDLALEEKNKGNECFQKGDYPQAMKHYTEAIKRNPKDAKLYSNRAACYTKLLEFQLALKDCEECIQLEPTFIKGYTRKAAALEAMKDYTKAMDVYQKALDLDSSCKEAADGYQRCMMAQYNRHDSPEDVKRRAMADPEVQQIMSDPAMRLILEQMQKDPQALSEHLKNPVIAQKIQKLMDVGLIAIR
row,Target,log2 ratio of iodoacetamide-alkyne labeling
1,LMNB1 C198 (UniProt P20700),0.109 (inactive)
2,VDAC2 C227 (UniProt P45880),1.39 (active)
3,VDAC2 C8 (UniProt P45880),0.376 (inactive)
4,RPL17 C144 (UniProt P18621),0.131 (inactive)
5,MYH9 C1379 (UniProt P35579),0.164 (inactive)
6,FASN C1127 (UniProt P49327),0.394 (inactive)
7,RANBP2 C82 (UniProt P49792),0.564 (inactive)
8,MSH2 C333 (UniProt P43246),1.16 (active)
9,UniProt P23610_C62,0.0767 (inactive)
10,STIP1 C339 (UniProt P31948),0.0728 (inactive)
11,TMPO C280 (UniProt P42166),1.09 (active)
12,GART C466 (UniProt P22102),0.199 (inactive)
13,CNP C111 (UniProt P09543),0.0267 (inactive)
14,HSPA4L C167 (UniProt O95757),-0.00119 (inactive)
15,PRKAR2A C128 (UniProt P13861),0.00919 (inactive)
